Data taken from PubChem BioAssay AID1851 (National Center for Advancing Translational Sciences (NCATS), 2009).
Out of some 16,000 compounds screened, about 5,700 (36%) were called active. About 24% were inconclusive and are not listed. The call rests on the fitted dose curve; in most records, active means well fitted curve in the direction sought with a large enough effect; inconclusive means small, poorly fitted or top-dose-only effect, or effect the other way; inactive means no such curve, though single readings can be large or run the other way. Some of the results follow.

What follows are molecules tested against Cytochrome P450 1A2 (Homo sapiens) (UniProt P05177) (assay: Cytochrome panel assay with activity outcomes). Conditions: recombinant CYP, pro-luciferin dealkylation, luminescence, p450-cyp1a2; series mostly up to 57.1 µM.
On the % scale 0 is the no-effect control and ±100 the full control effect.

Sequence of Cytochrome P450 1A2 (Homo sapiens) (P05177 whole entry, looked up): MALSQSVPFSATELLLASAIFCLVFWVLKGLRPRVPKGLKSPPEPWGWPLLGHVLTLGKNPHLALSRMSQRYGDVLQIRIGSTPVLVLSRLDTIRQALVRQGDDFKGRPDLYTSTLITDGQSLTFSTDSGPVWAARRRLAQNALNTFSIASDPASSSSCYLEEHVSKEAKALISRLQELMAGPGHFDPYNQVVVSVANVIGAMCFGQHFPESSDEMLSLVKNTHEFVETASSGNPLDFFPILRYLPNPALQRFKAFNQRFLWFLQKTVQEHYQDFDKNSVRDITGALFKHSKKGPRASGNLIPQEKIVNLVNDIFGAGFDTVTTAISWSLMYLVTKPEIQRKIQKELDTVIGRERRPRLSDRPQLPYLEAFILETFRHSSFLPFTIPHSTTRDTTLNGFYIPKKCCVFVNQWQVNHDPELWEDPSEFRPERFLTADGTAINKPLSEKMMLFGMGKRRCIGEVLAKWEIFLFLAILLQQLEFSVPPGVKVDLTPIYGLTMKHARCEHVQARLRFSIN

activity, negative = inhibition, inactive:
C=CC[C@@H]1C=C[C@H](O/N=C2\c3cc(OC)ccc3O[C@H](c3cccc(OC)c3)[C@H]2O)[C@H](CO)O1 -7.04% [at 11.4 µM], O=C(O)[C@@H](S)[C@H](S)C(=O)O -20.1% [at 11.4 µM], C=CC[C@@H]1C=C[C@H](ON=C(C)C)[C@H](CO)O1 3.87% [at 11.4 µM], O=C1[C@@H]2[C@@H](C(=O)N1c1ccc(OCc3ccccc3)cc1)[C@@H]1c3ccccc3[C@@H]2[n+]2ccccc21 -19.6% [at 11.4 µM], O=C(O)c1nnsc1-c1csnn1 -3.7% [at 11.4 µM], CO[C@H]1COC(=O)[C@@H](Cc2ccccc2)NC(=O)[C@@H](C)COC(=O)CCC[C@@H]1C -3.47% [at 11.4 µM], COC(=O)[C@@H]1O[C@@H](c2c(OC)c(OC)c(C)c(OC)c2OC)[C@H](C)[C@@H](O)[C@@H]1C -4.49% [at 11.4 µM], Nc1ncnc2nc(N3CCN(CCO)CC3)[nH]c12 -1.17% [at 2.29 µM], c1c[nH]c(CN2CCOCC2)n1 6.41% [at 11.4 µM], Oc1ccccc1CNCc1ccccc1O -17.8% [at 11.4 µM]

AC50, active:
O=C1CN(c2nc(-c3ccccc3)c3cc(Br)ccc3n2)c2ccccc2N1 2.51 µM, Cc1ccc(NC(=O)Nc2nc(-c3ccc(C)s3)cs2)cc1 1.58 µM, COCCCNC(=O)c1c(N)n(/N=C/c2ccccn2)c2nc3ccccc3nc12 2 µM, CCOC(=O)C1=C(O)C(=O)N(Cc2ccccc2)C1 1 µM, CN(C)CCNC(=O)c1cc(Br)ccc1Cl 11.2 µM, COc1ccccc1CNc1cc(-c2ccoc2)ncn1 15.8 µM, Cc1cnn(-c2cc(N/N=C/c3ccccc3)ncn2)c1 2 µM, Cc1cccc(NC(=O)C23CCC(C)(C2Br)C3(C)C)c1 (stereo unspecified) 15.8 µM, c1ccc(CNc2cc(-c3ccoc3)ncn2)cc1 25.1 µM, c1cc(NC2CC2)nc(-c2ccoc2)n1 0.251 µM, CCC(=O)N(Cc1ccco1)c1nc(-c2ccccc2)cs1 1.26 µM, Nc1ccccc1SCc1csc(-c2ccc(Cl)cc2)n1 0.631 µM, COc1ccc(CNc2cc(-c3cccnc3)ncn2)c(OC)c1 1.26 µM, COc1ccccc1CNc1ncncc1-c1ccc2c(c1)OCO2 0.158 µM, CC(C)(C)C(=O)OCc1cn(-c2ccc(Cl)cc2)nn1 0.708 µM, OCCN(Cc1ccccc1)Cc1cccc(Cl)c1Cl 5.62 µM, O=C1C(Cl)=C(Nc2ccc(S(=O)(=O)Nc3ccccn3)cc2)C(=O)c2ccccc21 3.16 µM, Cc1cc(C(F)(F)F)n2nc(-c3cnn(C)c3C(F)(F)F)cc2n1 1.12 µM, COC(=O)Nc1nc2ccc(C(=O)c3cccs3)cc2[nH]1 0.794 µM, Nc1cc2c(nc3c4ccccc4c(N)cc3[n+]2-c2cccc3ccccc23)c2ccccc12 (tested in a mixture with another compound) 1.26 µM, COC(=O)C1(C)C=C2C(=C(c3ccccc3)C(=O)C2C)CN1 (stereo unspecified) 15.8 µM, CCn1c(SCC(=O)N2CCOCC2)nc2oc3c(Cl)cc(Cl)cc3c(=O)c2c1=O 12.6 µM, O=[N+]([O-])/C=C/c1cn(Cc2ccccc2)c2ccccc12 3.55 µM, Cc1noc(C)c1-c1cc(Nc2ccccc2)ncn1 1.26 µM, COc1ccc2nc3c(c([Si](C)(C)C(C)(C)C)c2c1)Cn1c-3cccc1=O 0.794 µM, COc1cccc(-c2cc(NCc3cccnc3)ncn2)c1 0.631 µM, N#C[C@H](Cc1ccc(O)cc1)c1ccc(O)cc1 12.6 µM, O=C(CCc1ccc(O)cc1)c1c(O)cc(O)cc1O 6.31 µM, CN1CCN(c2ccnc(-c3ccc(N(C)C)cc3)n2)CC1 0.794 µM, CC(=O)Nc1ccnc(-c2cccnc2)n1 2.51 µM, Fc1cc2nc(-c3ccncc3)[nH]c2cc1F 2 µM, N=C(N)[C@H](N=Nc1ccccc1)C(N)=O 0.794 µM, COCCNc1nc(-c2ccccc2CN(C)C)nc2ccccc12 10 µM, COc1cccc(Cn2c(=O)cnc3cnc(Oc4cccc(Cl)c4)nc32)c1 12.6 µM, CCNc1ncc2nc(-c3cc(F)cc(F)c3)c(=O)n(CCOC)c2n1 3.16 µM, Cc1ccc(NC(=S)c2nc3ccccc3s2)cc1 0.562 µM, Cc1nc2cnc(N(C)C)nc2n(Cc2cccs2)c1=O 1.26 µM, COc1ccc(C(=O)Nc2scc(-c3ccc(Cl)cc3Cl)c2C(N)=O)cc1 0.447 µM

AC50, inactive:
CCCN1CCN(CCCNC(=O)Cn2nc(-c3ccc(C)cc3)ccc2=O)CC1, COc1ccc2c(c1)c(CC(=O)OCC(=O)O)c(C)n2C(=O)c1ccc(Cl)cc1, Cn1c(SCC(=O)Nc2ccccc2)nc(O)cc1=O, O=C(CSc1ncccn1)Nc1ccc(S(=O)(=O)N2CCCCC2)cc1, C=CC1=C(C(=O)O)N2C(=O)[C@@H](NC(=O)/C(=N\OCC(=O)O)c3csc(N)n3)[C@@H]2SC1, COCCNC(=O)c1onc(CSc2ccc(Cl)cc2)c1C(=O)O, Cc1ccc(/C(O)=C2/C(=O)C(=O)N(CCCn3ccnc3)C2c2ccccn2)cc1 (stereo unspecified), Cc1ccc(OCC(=O)NNC(=O)C2CCN(c3ncccn3)CC2)cc1, COc1ccc(OC)c(Nc2nc(-c3sc(NC(=O)c4ccccc4)nc3C)cs2)c1, C=CCN1CCc2cc(O)c(O)cc2[C@H](c2ccccc2)C1, Cc1ccc2cc(C(=O)O)c(C)nc2c1, COc1ccc2c(c1)CCCC21NC(=O)N(CC(N)=O)C1=O (stereo unspecified), CN/C(=C\[N+](=O)[O-])NCCSCc1csc(CN(C)C)n1, CN1CCN(c2ccc([N+](=O)[O-])cc2NC(=O)c2ccccc2Cl)CC1, Cc1cc(NC(=O)CSc2nc3ccsc3c(=O)n2CCCCC(=O)O)no1, C=CCCCCCCCCC(=O)Nc1c[nH]c(=O)[nH]c1=O, Cc1c(NC(=O)C23CC4CC(CC(C)(C4)C2)C3)c(=O)n(-c2ccccc2)n1C, COc1cccc(C2C3(C#N)C(N)=NC(OC)(OC)C23C#N)c1 (stereo unspecified), O=C1CCCCCC1C1(O)C(=O)Nc2ccc(Br)cc21 (stereo unspecified), Nc1cc(=O)[nH]c(SCC(=O)Nc2ccc(S(=O)(=O)N3CCOCC3)cc2)n1, COc1ccc(S(=O)(=O)N2CCC(N3CCCCC3)CC2)cc1, COc1ccc(C(Cl)=C(c2ccc(OC)cc2)c2ccc(OC)cc2)cc1, CCC/C=C(\CCC)C(NC(=O)C(C)(C)C)c1ccc(C(=O)OC)cc1 (stereo unspecified), CNC(=O)[C@@H]1O[C@@H](n2cnc3c(NCc4ccc(N)cc4)ncnc32)[C@@H](O)[C@H]1O, CCN(CC)C(=O)CSc1nc2ccc(NC(=O)CSc3nnc(COc4ccccc4C)n3C)cc2s1, CC(C)NC(=O)N1CCC2(CC1)CCN(S(C)(=O)=O)CC2, O=C(N/C(=C\c1cccnc1)C(=O)N1CCOCC1)c1cccc(Br)c1, C[C@@H](C(=O)O)c1ccc(C(=O)c2cccs2)cc1, CCCn1c(-c2ccccc2)nc2c(=O)n(C)c(=O)[nH]c21, CCc1cccc2c(C=C(C#N)C#N)cn(CC(=O)N3CCCC3)c12, COc1ccc(NC(=O)CCNS(=O)(=O)c2ccc3c(c2)CCC(=O)N3)cc1, COC(=O)N1CCC2(CCCN(Cc3ccc(C#N)cc3)C2)CC1, Cc1ccc(C2(C)NC(=O)N(CC(=O)Nc3cc(C)on3)C2=O)cc1 (stereo unspecified), O=c1cc(CSc2nnc(-c3cccnc3)n2-c2ccccc2F)nc2sccn12, O=C(c1cc2sccc2n1Cc1ccccc1)N1CCN(c2nc3ccccc3s2)CC1, CC(=O)c1c(N2CCC(C(N)=O)CC2)nc(=S)n(-c2ccccc2)c1C, CC(=O)Nc1ccc(S(=O)(=O)N=S(C)C)cc1, O=C(O)CONC(=O)c1cc(OCC(F)(F)F)ccc1OCC(F)(F)F, C=CCNC(=O)c1ccc(-c2nc(-c3ccc(Cl)c(Cl)c3)cs2)cc1, OCCN1CCN(C(=S)c2ccc(Br)cc2)CC1, CN(Cc1cnc2nc(N)nc(N)c2n1)c1ccc(C(=O)N[C@H](CCC(=O)O)C(=O)O)cc1, CCc1ccc(NC(=O)CSc2nc3cc(C(=O)OC)ccc3c(=O)n2Cc2ccco2)cc1, Cc1ncc([N+](=O)[O-])n1CCO, CC(C)(C)c1ccc(C(=O)NC(Cc2ccccc2)C(=O)O)cc1 (stereo unspecified), Cc1ccc(S(=O)(=O)NC(=O)c2cccn2C)cc1, CS(=O)(=O)N1CCC2(CCN(C(=O)Nc3cccc(C#N)c3)CC2)CC1, CCN(CC)S(=O)(=O)c1ccc2c(c1)nc(SCC(=O)N1CCOCC1)n2-c1ccccc1OC, CC1(C)CC(=O)c2cnc(N)nc2C1
